Test results taken from PubChem BioAssay (NCATS).
Records with an inconclusive call do not appear. Where a call stands in place of a potency, no number is given. Active and inactive are the calls of the source. The call rests on the fitted dose curve; in most records, active means well fitted curve in the direction sought with a large enough effect; inconclusive means small, poorly fitted or top-dose-only effect, or another doubt; inactive means no such curve, though single readings can be large; an effect the other way counts as inactive or inconclusive.

Key:
[1] = target: Aldehyde dehydrogenase, mitochondrial (Homo sapiens) (UniProt P05091); test: qHTS for Inhibitors of the Aldehyde Dehydrogenase Family (ALDH2) Primary screen (AID 2061308); conditions: ALDH2 enzyme inhibition qHTS, 1536-well; series mostly up to 56 µM; further: nearly all actives have a fitted effect of over 55% in size
[2] = target: Retinaldehyde dehydrogenase 3 (Homo sapiens) (UniProt P47895); test: qHTS for Inhibitors of the Aldehyde Dehydrogenase Family (ALDH1A3) Primary screen (AID 2061315); conditions: ALDH inhibition qHTS; series mostly up to 56 µM

SMILES	Potency [1]	Potency [2]
CCN(CC)CCCn1c(-c2ccccc2)nc2c(N(CCOC)CCOC)nc(C)nc21	inactive	inactive
COc1cc(O)c(C(CC(=O)N2CC(C)NC(C)C2)c2ccc3c(c2)OCO3)c(OC)c1 (stereo not drawn)	inactive	inactive
O=C(O)c1ccc(O)c2ncc(-c3cccc(N4CCOCC4)c3)cc12	inactive	inactive
C=C1C(=O)OC2C1CCC1(C)C(O)CCC(=C)C21 (stereo not drawn)	inactive	inactive
FC(F)(F)c1cccc(-c2ccc(CNc3nc(-c4ccccc4C(F)(F)F)nc4ccccc34)cc2)c1	inactive	inactive
O=S(=O)(c1ccc2c(c1)OCCO2)N1C[C@@H]2C[C@H]1CN2S(=O)(=O)c1c(F)cccc1F	inactive	inactive
c1cncc(-c2ccc(CNc3nc(N4CCOCC4)nc4ccccc34)cc2)c1	inactive	inactive
NC(=O)c1cnc(N[C@@H]2CCCC[C@H]2N)nc1Nc1cccc(-n2nccn2)c1	inactive	inactive
Cc1ccc(-c2ccc(C(C)Nc3nc(-c4ccccc4C(C)C)ncc3C)cc2)cn1 (stereo not drawn)	inactive	inactive
O=C1c2ccccc2C(=O)N1Cc1ccccc1	inactive	inactive
CCCn1c(C)nc2c(NCCOC)nc(C)nc21	inactive	inactive
c1ccc(C2Nc3cccc4cccc(c34)N2)cc1	inactive	inactive
COCC1CCCN(C(=O)CC(c2ccc3c(c2)OCO3)c2c(O)cc(OC)cc2OC)C1 (stereo not drawn)	inactive	inactive
CC(C)=CCC[C@](C)(O[C@@H]1O[C@H](CO[C@@H]2O[C@@H](CO)[C@H](O)[C@H]2O)[C@@H](O)[C@H](O)[C@H]1O)[C@H]1CC[C@]2(C)[C@@H]1[C@H](O)C[C@@H]1[C@@]3(C)CC[C@H](O[C@@H]4O[C@H](CO)[C@@H](O)[C@H](O)[C@H]4O[C@@H]4O[C@H](CO)[C@@H](O)[C@H](O)[C@H]4O)C(C)(C)[C@@H]3CC[C@]12C	inactive	inactive
O=[S+]([O-])(Nc1ccc(C2CCNCC2)cc1)c1ccc(NCc2ccc(Cl)cc2O)cc1	inactive	inactive
COc1ccc(C2=Nn3c(nnc3-c3ccccc3Cl)SC2)cc1OC1CCCC1	inactive	inactive
COc1ccc(NS(=O)(=O)c2ccc(C)cc2)cc1C(=O)Nc1nc(-c2ccccc2)cs1	inactive	inactive

SMILES	Potency [1]	Potency [2]
CC(=O)O[C@H]1C(=O)[C@@]2(C)[C@H]([C@H](OC(=O)c3ccccc3)[C@]3(O)C[C@H](OC(=O)[C@H](O)[C@@H](NC(=O)c4ccccc4)c4ccccc4)C(C)=C1C3(C)C)[C@]1(OC(C)=O)CO[C@@H]1C[C@@H]2O	inactive	inactive
Clc1ccc2ncc(-c3cccc(NC4CCNC4)n3)n2c1 (stereo not drawn)	inactive	inactive
O=S(=O)(Nc1ccccc1F)c1ccc(O)c2ncccc12	inactive	inactive
O=C(Nc1ccc(Cl)c([N+](=O)[O-])c1)Nc1cccc(-c2ccncc2)n1	inactive	inactive
Cc1c([S+](=O)([O-])N2CCN([S+](=O)([O-])c3c(F)cccc3F)CC2)sc2ccc(Cl)cc12	inactive	inactive
N#Cc1c(-c2ccccc2)no[n+]1[O-]	inactive	inactive
CCCCn1cnc2cc(C(=O)N3CCCCC3)ccc21	inactive	inactive
CN1[C@@H]2CC[C@H]1CC(OC(=O)C(CO)c1ccccc1)C2 (stereo partly drawn)	inactive	inactive
CC1(C)CC(=O)C2=C(C1)NC(Nc1nc3ccccc3o1)=NC21CCCCC1	inactive	inactive
Cc1ccccc1N(C)C1=N[S+](=O)([O-])c2ccccc21	inactive	inactive
CCCn1c(C)nc2c(NCC3CCCN3CC)nc(C)nc21 (stereo not drawn)	inactive	inactive
CC(C)(C)OC(=O)NCCCNc1ncnc2ccc(-c3ccc4c(c3)OCO4)cc12	inactive	inactive
FC(F)(F)c1ccccc1-c1nc(NCc2ccc(-c3ccc4ccccc4c3)cc2)c2ccccc2n1	inactive	inactive
Oc1cccc2cc(-c3ccncc3)cnc12	inactive	inactive
FC(F)(F)c1ccccc1-c1nc(NCC23CC4CC(CC(C4)C2)C3)c2ccccc2n1	inactive	inactive
Cc1cccc(CNc2ncnc3ccc(-c4ccc5c(ccn5C)c4)cc23)c1	inactive	inactive
Cc1cc(C=CC#N)cc(C)c1Nc1nc(Nc2ccc3c(c2)OCO3)c2[nH]cnc2n1	inactive	inactive
